The whole screen tested about 52,000 compounds, of which about 1,700 (3.3%) were called active. The sample as a whole holds a higher share of actives than the screen did. Unmarked numbers belong to inactive results. Cut-off read from the data, not from the text of the source: active = survival mostly below about 52% (no sharp cut-off); inactive = mostly above about 56%.

In this test the test system is Wild type. The experiment in a line: growth inhibition of S. aureus wild type versus tarO mutant, primary screen, teichoic acid synthesis inhibitors, RN4220, OD600 (AID 463173). As to conditions: S. aureus RN4220 wild type/DeltatarO growth, OD600, 18 h, active compounds read low, screened at 18.75 µg/mL (by protocol).
As to `CCN(CC)CCNC(=O)c1ccc2c(c1)sc1nc(-c3ccc(F)cc3)cn12`, the survival is 27%.
On to `Cc1ccc(OCC(=O)Nc2ccc(C(=O)OCc3cc(=O)n4nc(C5CC5)sc4n3)cc2)cc1`, for which the survival is 81%.
The same measure for `Cn1cnc(S(=O)(=O)N2CCCC(C(=O)Nc3ccc(OC(F)(F)F)cc3)C2)c1` (stereo not drawn): 19%; for `NCC1OCCc2ccccc21` (stereo not drawn): 114%.
The same measure for `CCOC(=O)c1c(Nc2cccc(C)c2)nnc(-c2ccccc2)c1-c1ccccc1`: 0% (active).
The value for `Cc1cccc(CNC(=O)C2CCN(c3nc4ccc(Cl)cc4[nH]3)CC2)c1` was 79%; that for `COc1ccc(CN(CCN)C2CC(C)N(C)CC2C)cc1` (stereo not drawn) was 105%; that for `O=C(c1ccc2c(c1)N(Cc1cccc(Cl)c1)C(=O)c1ccccc1S2(=O)=O)N1CCc2ccccc21` was -3% (active).
Consider `Cc1ccc(CCNC(c2ccc(F)cc2)c2nnc(-c3ccccc3Cl)o2)cc1` (stereo not drawn), for which the survival is 0% (active).
On to `CCOc1ccc(N2CC(NC(=O)CCc3ccccc3)CC2=O)cc1` (stereo not drawn), for which the survival was 78%.
The value for `O=C(NC1CCCC1)C(c1ccccc1)N(C(=O)c1ccco1)C1CCCC1` (stereo not drawn) was 88%; that for `CCCN1CCN(c2nnc(-n3cccc3C(=O)Nc3cc(Cl)ccc3C)s2)CC1` was 82%; that for `COC(=O)c1ccc(Cn2c(SCC(=O)N(C)c3ccccc3)nc3ccccc32)cc1` was 75%.
The same measure for `CCn1ccc2cc(S(=O)(=O)N3CCC(C(=O)NCc4ccc(OC)cc4)CC3)ccc21`: -3% (active); for `O=C(Nc1cccc2c1CCCC2)N1CCOc2ccc(Cl)cc21`: 83%; for `COc1cccc(C2CC(=O)Nc3c2c(=O)n(C)c2nc4ccccc4n32)c1OC` (stereo not drawn): 67%.
Consider `Cc1ccc(C)c(CNC(=O)c2ccc3c(c2)nc2n3CCOC2)c1`, for which the survival was 63%.
The same measure for `Cc1ccc(Cl)cc1N(C)C(=O)c1cc2c(Cl)nc3ccccc3c2s1`: 70%.
The value for `O=C(NCCn1cc(SCc2ccc(C(F)(F)F)cc2)c2ccccc21)c1ccccc1F` was 35%; that for `CC(=O)c1ccc(NC(=O)Cn2cc3c(n2)CCCC3)cc1` was 82%; that for `CC(=O)c1ccc(NC(=O)c2cccc(NC(=O)N3CCSc4ncccc43)c2)cc1` was 55%.
The value for `COc1ccc(Cn2c(CO)cnc2SCc2ccc(F)cc2)cc1` was -1% (active).
As for `COc1ccc(C(=O)Oc2c(Sc3ccc(C)cc3)c(C)nn2C(C)(C)C)cc1OC`, the survival was 127%.
Turning to `COc1ccc(NC(=O)CC2C(=O)N(c3ccc(C)cc3)C(=O)N2C2CCCCC2)cc1` (stereo not drawn), the survival is 74%.
As to `CCOc1ccc(C2C(=O)N(C3CCCCC3)CC(=O)N2CCc2ccccc2)cc1OC` (stereo not drawn), the survival is 117%.
Turning to `CCOc1ccc(N2CC(c3nc4ccccc4n3CCC3CCCCC3)CC2=O)cc1` (stereo not drawn), the survival was 29%.
Regarding `O=C(Cn1c(-c2cccs2)cc2ccccc21)NCc1ccccc1Br`, the survival is 120%.
For the molecule `CCOc1ccccc1NC(=O)CN1C(=O)C(=O)c2ccccc21`, the survival was 115%.
For the molecule `Cc1ccc(C(=O)ON=C2CCN(C)CC2)cc1`, the survival was 108%.
As to `CCCNC(=O)c1ccc2nc(CCc3ccccc3)oc2c1`, the survival was 73%.
With `Cc1c(C(C)(C)C)sc(=N)n1C`, the survival is 86%.
The same measure for `CCOC(=O)c1ccc(CNS(=O)(=O)c2c(C)ccc3nsnc23)o1`: 105%.
The same measure for `COC(=O)c1ccc(Cl)cc1NC(=O)N(Cc1ccc(OC)cc1)C1CCN(C(C)=O)CC1`: -6% (active).
The same measure for `COc1cc(NS(=O)(=O)c2ccc3[nH]c4c(c3c2)CCCCCC4)cc(OC)c1`: 57%; for `Cc1ccc(C)c(N2CCN(CCCNC(=O)c3ccc4nc(N5CCCCC5)sc4c3)CC2)c1`: 76%; for `CC(C)OCCCNC(=O)C(=O)Nc1c2c(nn1-c1ccccc1)CS(=O)(=O)C2`: -6% (active).
With `CCc1ccccc1NC(=O)CSc1nnc(-c2ccccc2)c(-c2ccccc2)n1`, the survival was 69%.
For `CCn1c(C(=O)N2CCC(C(=O)N3CCN(c4ccc(OC)cc4)CC3)CC2)cc2sccc21`, the survival was 62%.
The same measure for `CN(C1CCCCC1)S(=O)(=O)Cc1ccccc1`: 94%.
The same measure for `Cc1cccc(N2CCN(c3ncnc4c3nc3n4CCCCC3)CC2C)c1` (stereo not drawn): 75%; for `CC(C)c1ccc2oc(-c3ccc(NC(=O)c4cccc(Br)c4)cc3)nc2c1`: 70%.
`Cc1ccc(Cn2ccc(NC(=O)c3cc(-c4ccc(Cl)c(Cl)c4)on3)n2)cc1`: the survival was 74%.
Consider `O=C(c1ccc(F)cc1)n1nc(-c2ccccc2)nc1NCc1ccco1`, for which the survival was 9% (active).
The same measure for `COc1cccc(NC(=O)c2nnn(Cc3cccc(C(F)(F)F)c3)c2N)c1`: 87%; for `CCCc1nn2c(=O)cc(COC(=O)c3ccc(NC(=O)COc4ccccc4)cc3)nc2s1`: 83%; for `COc1ccc(CCNC(=O)c2cc(-c3ccc(C)cc3)nc3n[nH]c(-c4ccc(F)cc4)c23)cc1OC`: 136%.
The value for `CCOC(=O)c1c(C)n(-c2ccccc2)c2ccc(OC(=O)c3cccc(C)c3)cc12` was 50%; that for `COc1cc(Nc2nc(SCc3ccccc3Cl)nc3ccccc23)cc(OC)c1` was 95%.
Regarding `CCC(=O)N1CCc2cc(Br)cc(S(=O)(=O)N3CCN(c4ccccc4OC)CC3)c21`, the survival was 72%.
The same measure for `CC(C)(C)C(=O)Nc1ccc(-c2nc3ccc(NC(=O)C(C)(C)C)cc3[nH]2)cc1`: 148%; for `Cc1nc2c3ccccc3nc(NNC(=O)CCC(=O)N3CCN(c4ccccc4)CC3)n2n1`: 81%.
The same measure for `CC(=O)Nc1ccc(NS(=O)(=O)c2c(C(=O)N3CCCCCC3)c(C)n(C)c2C)cc1`: 65%.
With `Cc1nc2sc(C(N)=O)c(N)c2c(-c2ccc(Br)cc2)c1C(=O)Nc1ccc(Cl)cc1`, the survival is -7% (active).
The value for `COc1cc(OC)cc(C(=O)Nc2cc(-c3nc4ccccc4s3)ccc2OC)c1` was 67%; that for `Cc1cc(N2CCCCC2)nc2ccc(NC(=O)c3cccc(Cl)c3)cc12` was -2% (active).
As to `COC(=O)c1ccccc1NC(=O)c1ccc(-c2nc(COc3ccccc3)c(C)o2)cc1`, the survival was 135%.
The same measure for `CCOc1cc(Br)c(C2C(C(=O)OC)=C(C)NC3=C2C(=O)c2ccccc23)cc1OCC` (stereo not drawn): 96%.
The same measure for `Cc1ccc(C)c(NC(=O)CSc2nc3c([nH]c4ccccc43)c(=O)n2-c2ccc(F)cc2)c1`: 0% (active).

The values above are taken from PubChem BioAssay AID463173 (ICCB-Longwood Screening Facility, Harvard Medical School, 2010).
